Compound activity (PubChem BioAssay)
Most compounds without a hit are left out; they make up all but 2.1% or so of the library.
CF NFkB block – cystic fibrosis NF-kB activation inhibition; KKLEB NF-kB-GFP reporter, PAF-induced, GFP fluorescence overnight; inhibition, % at 5 µM; 360,000 compounds, 0.86% hits; AID 588850;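 active = at least 50% inhibition at 5 µM, scaled per plate between neutral and stimulator controls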;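 note: PAF is a Pseudomonas aeruginosa culture filtrate used as stimulus; plate controls were PAF-stimulated DMSO wells for no effect and unstimulated DMSO wells for full effect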
PAX8 inh HTS – inhibitors of PAX8 transcriptional activity in RMG-I cells. RMG-I TPO-luciferase reporter, SteadyGlo, 24 h. inhibition, % at 12.6 µM. 360,000 compounds, 1.2% hits;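 active = mean replicate inhibition at least 60% with every replicate also reaching 60%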;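 note: luciferase light reporting Pax8 driven TPO promoter activity; plate controls were median of neutral control wells for no effect and mitoxantrone controls for full effect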
HIF-2a block – blocks HIF-2a reporter activity. 786-0 RCC cells HIF-2a reporter, luciferase luminescence, overnight. inhibition, % at 18.8 µM. 360,000 compounds, 0.72% hits;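 active = inhibition of the luminescence signal of 40% or more relative to plate controls, in a single-dose primary screen at 18.75 µM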
EWS-Fli inh – EWS/Fli transcriptional activity inhibition | A673 NR0B1-luciferase reporter, viability-normalised | inhibition, % at 12.6 µM | 350,000 compounds, 0.67% hits;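 active = mean inhibition of at least 50% after viability correction, with every replicate also passing that limit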;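 note: firefly luciferase signal divided by Alamar Blue viability fluorescence both relative to DMSO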
KKLEB cytotox – reduces viability of KKLEB cystic fibrosis airway cells; KKLEB CF airway cells viability, ATPlite luminescence, overnight; hits give low values; cells stimulated with P. aeruginosa culture filtrate; activity change (cytotoxicity), % at 5 µM; 360,000 compounds, 0.36% hits; AID 602141;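 active = corrected activity change at or below -50% at 5 µM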
CF NFkB conf – confirmation of cystic fibrosis induced NF-kB inhibitors; AID 602472; 1,300 compounds, 64% hits; inhibition, % at 5 µM; KKLEB CF airway cells, PAF-induced NF-kB-GFP fluorescence, overnight; shares compounds with CF NFkB block; in the data active = inhibition above about 40%;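 note: stimulus PAF is a Pseudomonas aeruginosa filtrate and not platelet activating factor; plate controls were DMSO wells with stimulus for no effect and unstimulated DMSO wells for full effect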
* marks the source's active call; other numbers are inactive results; / = no result shown.

SMILES | CF NFkB block | PAX8 inh HTS | HIF-2a block | EWS-Fli inh | KKLEB cytotox | CF NFkB conf
COc1ccc(-n2nc(C(=O)NCC(=O)Nc3cc(OC)c(OC)c(OC)c3)c3ccccc3c2=O)cc1Cl | 79* | 81* | 6 | 8 | -20 | 101*
C[C@@H]1CN([C@@H](C)CO)C(=O)c2cc(NC(=O)Nc3ccccc3)ccc2O[C@@H]1CN(C)Cc1ccc(Cl)c(Cl)c1 | / | / | / | -4 | / | /
O=C1c2ccccc2C(=O)c2c(NCc3cccnc3)cccc21 | -68 | -38 | -150 | / | 2 | /
COc1ccc(NC(=O)N[C@H]2CC[C@@H](CCn3cc(C4(O)CCCC4)nn3)O[C@H]2CO)cc1 | / | 4 | / | 1 | / | /
O=C1C(=O)N(CCS(=O)(=O)c2ccccc2)c2ccc(F)cc21 | 66* | 24 | -13 | / | -17 | 22
Clc1cccc(-c2ccc3ncnc(NCc4cccs4)c3c2)c1 | -2 | 3 | 10 | 13 | -5 | /
Cc1ccc2c(c1)Oc1ccc([N+](=O)[O-])cc1C(=O)N2 | 14 | 10 | 17 | 14 | -18 | /
CN1CCN(C(=O)C[C@@H]2C[C@H]3c4cc(NC(=O)Nc5ccccc5F)ccc4O[C@H]3[C@@H](CO)O2)CC1 | / | -9 | / | -8 | / | /
NC(=O)[C@@H]1[C@H]2C(=O)O[C@H](c3ccccc3)[C@H](c3ccccc3)N2[C@H](c2ccccc2OCCO)[C@@]12C(=O)Nc1ccccc12 | / | 84* | / | 24 | / | /
COC(=O)C[C@@H]1CC[C@@H]2[C@H](COC[C@H](O)CN2C(=O)Nc2ccccc2OC)O1 | / | -1 | / | 4 | / | /
COc1ccc(N=Cc2cc3c(cc2O)OC(N)=C(C#N)C3c2ccccc2)cc1 (stereo not given) | 56* | 37 | 39 | 10 | 14 | 85*
CC(Oc1ccc(Br)cc1)C(=O)Nc1ccncc1 (stereo not given) | 19 | -8 | 16 | 10 | -33 | /
O=C(NCC[C@@H]1CC[C@H](NC(=O)c2cccnc2)[C@H](CO)O1)Nc1ccc(C(F)(F)F)cc1 | / | 18 | / | -3 | / | /
C[C@@H]1CN([C@@H](C)CO)C(=O)c2cc(C#CC3CC3)cnc2O[C@H]1CN(C)C(=O)c1ccncc1 | / | / | / | -4 | / | /
COC(=O)[C@]1(CCC(=O)OC(C)(C)C)N=C(c2ccc(OCCCO)cc2)O[C@@H]1c1ccccc1 | / | / | / | -8 | / | /
CC(=O)c1ccc(NC(=O)Nc2ccc3c(c2)N(C)C(=O)CS3)cc1 | 72* | -88 | -50 | / | -34 | 53*
CCN1CCN(Cc2ccc(NC(=O)c3ccc(C)c(NC(=O)c4ccno4)c3)cc2C(F)(F)F)CC1 | 56* | -16 | 12 | -5 | -4 | 69*
COc1ccc(-c2ccc3n(c2=O)C[C@H]2N[C@@H]3[C@@H](C(=O)N3CCCCC3)[C@@H]2CO)cc1 | / | 20 | / | -9 | / | /
CC1(C)CC(=O)C2=C(C1)N1C(=C(C#N)C2c2ccc(Cl)cc2)N=C(N)c2ccccc21 (stereo not given) | -13 | 67* | 30 | 16 | 0 | /
CC(=O)Nc1cccc(NC(=O)C(=O)Nc2ccc3c(c2)N(C(=O)C2CC2)CCC3)c1 | -4 | -49 | -151 | -15 | -1 | /
CC(C(=O)NCc1ccccc1)n1c(CSCCOc2ccccc2)nc2ccccc21 (stereo not given) | / | 22 | -1 | 9 | / | /
O=C1NC(Cc2ccc(Cl)cc2)COCc2cnnn2CCC1c1ccccc1 (stereo not given) | / | 4 | / | -1 | / | /
Cc1noc(C)c1NC(=O)Nc1ccc2c(c1)C(=O)N([C@H](C)CO)C[C@@H](C)[C@@H](CN(C)Cc1ccc(C(=O)O)cc1)OCCCC[C@H](C)O2 | / | 0 | / | -4 | / | /
O=C(C[C@H]1CC[C@H]2NC[C@H](O)COC[C@@H]2O1)NCCN1CCCC1 | / | -5 | / | / | / | /
CCOc1cccc2sc(N(CCN(C)C)C(=O)CCS(=O)(=O)c3ccccc3)nc12 | 2 | 14 | 18 | / | 6 | /
SMILES | CF NFkB block | PAX8 inh HTS | HIF-2a block | EWS-Fli inh | KKLEB cytotox | CF NFkB conf
CN1CCN(C(=O)C[C@@H]2CC[C@@H]3[C@H](COC[C@H](O)CN3Cc3cccc(-c4ccncc4)c3)O2)CC1 | / | 15 | / | 33 | / | /
COc1ccccc1-c1ccccc1[C@H]1[C@@H](CO)N(C(=O)C2CC2)[C@H]1C#N | / | 0 | / | -6 | / | /
CNc1ccc2ncc(-c3ccc(OC)c(OC)c3)n2n1 | 76* | -53 | 17 | -1 | -19 | 104*
CC(=O)Nc1cccc(-c2ccnc3c2CC(C(=O)NCCN(C)C)O3)c1 (stereo not given) | -1 | / | 3 | -2 | 7 | /
COc1ccc2c3c([nH]c2c1)[C@@H](CO)N(C(=O)c1cnccn1)CC31CCN(S(C)(=O)=O)CC1 | / | / | / | 13 | / | /
CCOC(=O)COc1ccc2nsnc2c1Cl | -7 | / | 10 | / | -2 | /
O=C(N/N=C/c1coc2ccc(Cl)cc2c1=O)c1ccc(O)cc1 | 51* | -7 | 12 | 3 | -10 | 16
O=C(c1ccccc1F)N1C[C@@H]2O[C@H](CNS(=O)(=O)c3ccccc3)CC[C@@H]21 | / | / | / | 19 | / | /
COC(=O)c1cc(=O)n(Cc2cccs2)c(=Nc2ccccc2)s1 | 13 | 8 | 25 | 9 | -8 | /
CC(C)C[C@H]1CNC(=S)N1C[C@H]1CCCN1C[C@H](Cc1ccccc1)N1C[C@H](Cc2ccc(O)cc2)N(CC2CCCCCC2)C1=S | 61* | 13 | -7 | 18 | -47 | 44*
COc1ccc(S(=O)(=O)N2c3cc(C)ccc3OCC2C(C)(C)C)cc1 (stereo not given) | 50* | 37 | 11 | / | -38 | 59*
Oc1ccc(C[C@H]2CNC(=S)N2C[C@H]2CCCN2C[C@H](Cc2ccccc2)N2C[C@H](Cc3ccc(O)cc3)N(CC3CCCCCC3)C2=S)cc1 | 45 | 11 | -17 | 18 | -21 | /
O=C(CCC1COc2ccccc2O1)Nc1ccc(Cl)cn1 (stereo not given) | 60* | / | -159 | / | -14 | 48*
O=C(C[C@@H]1C=C[C@H](NS(=O)(=O)c2ccccc2)[C@H](CO)O1)N1CCC(Cc2ccccc2)CC1 | / | 10 | / | 0 | / | /
